Experimental data taken from the supplement of paper PMC11417369.
± gives the standard deviation of the averaged measurements. Over roughly 25,000 sequences, “ln(normalized median fluorescence intensity)” has its median near 10; the highest 2% begin near 12. The sample as a whole holds a higher share of the highest values than the screen did.

test system: PfAP2-G AP2 domain (GST-tagged); test: gcPBM binding intensity (ln(normalized median fluorescence intensity)); higher = stronger DNA binding
Procedure, shortened: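 An Agilent 4 × 180k array carrying primer-extended double-stranded 36-bp intergenic genomic probes and negative controls received GST-tagged P. falciparum DNA-binding domains expressed in E. coli, about 25 μg on average, for 1 h. The binding buffer contained 1× PBS, 1% milk, 0.2 mg/ml BSA, 0.5% salmon testes DNA and 0.03% Triton X-100. Binding intensity is the top Masliner-normalised natural-log median intensity across replicate spots of either probe orientation, read after Alexa488 anti-GST antibody staining and a 488 nm scan.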

Sequence | gcPBM binding intensity (ln)
ACGTATAATATGTACACACACATATATACAAAAAAA [CACACA_site917] | 11.5 ± 1.1
AATAAATTTAGACACACACACACATATAAATAAATA [CACACA_site6531] | 10.1 ± 0.13
TATGTAACAAAAAAAAGTACACATATATATAGTGTA [XGTACX_site7772] | 11.6 ± 0.85
TAAATAAATATATGTACACACACAAATATATACATA [CACACA_site8577] | 11.4 ± 0.73
ATATAAATATAAACATGTACATATATATATATATAT [XGTACX_site2824] | 11.1 ± 0.69
TATATATATATATATTGTACTTTATTTTATATATTC [XGTACX_site5697] | 11.2 ± 0.71
TATATCATAAAAAATTGTACATATATATATTATATA [XGTACX_site6726] | 11 ± 0.69
ACTACTCCATTAAGTAGTACACAAAAAAAAAAAATA [XGTACX_site7031] | 11.8 ± 1.1
ATATATATATATGTGTGTACTTATTTATTTATTTGT [XGTACX_site549] | 11.5 ± 1
AAAAAAAAAAAATGTGCACACGCGTACAGACAAAAA [CACACA_site2005] | 11.8 ± 0.99
AAATATTTTGCATACACATGCAAATATTTTTTACAT [TGCATGCA_site554] | 9.8 ± 0.11
GTACAAATGTTGTGTATATATACACACATACATATA [XGTACX_negctrl_site276] | 10.9 ± 0.46
GCCCCCTAAAAAATTACACACGAAAAAAATGAATTT [CACACA_site9128] | 11.7 ± 1.2
ATATATGTGTATGTATGTACTTATATTTTTTTTTAT [XGTACX_site1733] | 11.2 ± 0.78
TAATATGAAATGTGTACACACGCACCCACAAAAAAA [CACACA_site8949] | 11.8 ± 0.93
ATTTTATTTTTGTGCACACTGATAAATTGAAAAGAG [CACACA_site2948] | 10.8 ± 0.57
ACATATTAATTATAAAGTACATATATATATATATAT [XGTACX_site4540] | 11.3 ± 0.79
ATCTTTCGAACATGTACACACAGAAAAAAAAAAAAA [CACACA_site5393] | 11.3 ± 1
AAATTTTAATTAGACTGTACACATTTTAGAATAATT [XGTACX_site4819] | 11.6 ± 0.92
CTATTAATGTACTCTACACACATATAAGAGGACATT [CACACA_site471] | 11.6 ± 0.86
ATATATTATTTCTAGTGTACATACCCATATATAATA [XGTACX_site8902] | 11.2 ± 0.69
AACACGCACAGACACACACACAAAAATGATTAAAAA [CACACA_site7195] | 10.6 ± 0.67
AATATATTTATATAGTGTACATTTTTTATATATGTA [XGTACX_site8142] | 11.3 ± 0.78

Sequence | gcPBM binding intensity (ln)
TATGATTCATAATAGTGTACGTAAAAATTGACTAGA [XGTACX_site5376] | 11.7 ± 1
AATAAATATATGTACACACACAAATATATACATATC [CACACA_site1903] | 11.3 ± 0.63
ATTTTTGTAATTATTTGTACACATTTATTTATGTGT [XGTACX_site1864] | 11.5 ± 0.73
TTTATATGTATTAAGTGTACACATATAATGTATTTT [XGTACX_site16] | 11.5 ± 0.83
AATTATTTTAGAAACACACAAATTAGAAAAAACATA [CACACA_site7673] | 10.2 ± 0.24
TATTGTTCTTATTTAGTGCATATATAATATAATATA [GTGCAC_site9827] | 10.3 ± 0.33
TATACTTTATATATTTTGTATATATATTTTTTTTAT [TGCATGCA_negctrl_site530] | 9.645 ± 0.035
AAAAATTTATTTTGTTTTTTAAGATTTTTTTTTTTT [CACACA_negctrl_site1210] | 9.46 ± 0.028
ATGTACATTTTTTTCACACATACATTAATTTATGAG [CACACA_site5801] | 11.3 ± 0.87
TTTTTTATTACTTTGTGTACTTACACAGAACCTTAT [XGTACX_site6038] | 11.5 ± 0.88
CGATATGTTCAATATTGTACTATTTATAATAATATG [XGTACX_site3051] | 11 ± 0.69
CAAGGAACCAGACACACACACATAAATGTATATATA [CACACA_site752] | 10.1 ± 0.18
TATAATATGTTTGATGGTACACGTAAACACCTTGCA [XGTACX_site1643] | 11.1 ± 0.68
TATTTCAAATGTTATGTGCACATATTAATCCTACTT [GTGCAC_site9738] | 10.5 ± 0.28
ATTTCTAGTTTAAGATGTACTTTAATAAAAATTATT [XGTACX_site4820] | 11 ± 0.77
AACGATATCTGTACTACACACATTATGTCATCCTAT [CACACA_site5374] | 11.8 ± 1.1
TTTTTTTTTTTTTTGTGTACATATAATGCACATTAT [XGTACX_site6505] | 11.4 ± 1
TAAGTCGCCAAAAGGTGTACACATAATGCATTATCA [XGTACX_site8852] | 11.8 ± 0.79
TCATATTTCCATAGGAGTACATAAAAAAAATAATAT [XGTACX_site7601] | 11.7 ± 1.2
GACATTTCTTGGGATACATGCATGTCCCAGAACAAA [TGCATGCA_site271] | 10.6 ± 0.4
ATAAAAATAATATCATGTACATATGTGTATTGTATT [XGTACX_site1768] | 11 ± 0.49
AAAAAAAAAAAAACAAGTACAAAGGATAGAAAAAAA [XGTACX_site4133] | 11.2 ± 0.71
AGGACTAATATTTGAACACACATATAACATATACAT [CACACA_site7803] | 9.95 ± 0.085

Sequence | gcPBM binding intensity (ln)
ATATATTAAAACCTAGTGCATTTGTACATATTTCAA | 11 ± 0.52
TATATTTATATAATATGTACATATTTTTTAATATTT [XGTACX_site3834] | 11.2 ± 0.72
AGTTTATATTATTAAAGTACATATATATATTCTTAA [XGTACX_site3164] | 11.1 ± 0.76
TTTATTAAAACAAAATGTACACACATATAATTTAAT [XGTACX_site1637] | 11.2 ± 0.68
AATAAAAATAGGAAATGTACACATATATATATATAT [XGTACX_site1853] | 11.2 ± 0.59
TTTTATACATAAATATGTACGTATATATAATGAATT [XGTACX_site1337] | 11.3 ± 0.73
TGAATATAACAAATATGTACTTAAAATTGTTATATT [XGTACX_site5679] | 11.1 ± 0.76
AAACGATTAATGTGTACACACATAGTTATAAACCTA [CACACA_site2110] | 11.6 ± 0.91
AATAGTTATTCCAGGTGTACATAACATATAATTTAC [XGTACX_site1340] | 11.5 ± 0.95
AAAAATATAATATAATGTACACAAAAAAAAAAAATC [XGTACX_site1427] | 11.4 ± 0.71
ATTCCAAAAAAATCAAGTACTAATTTATTATATTAC [XGTACX_site3920] | 10.9 ± 0.49
AAAAAAAAAAAAAAAAGTACACATAATTGTATATGT [XGTACX_site6339] | 11.7 ± 0.75
GGGAAAGAACCATATACATGCATATTTACCGTTAAA [TGCATGCA_site519] | 10 ± 0.28
CAAAAAATATATTTTTGTACTTATGTTTTTATTTTG [XGTACX_site5230] | 11.1 ± 0.76
CGTTAAAGGGAATGTATACACACGTTTCTCTATGTT [CACACA_site1198] | 10.2 ± 0.16
TTTTTGTTTTTTTTGTGTACTTATCAAATATATATA [XGTACX_site7273] | 11.6 ± 0.83
TATACATAAAACAGTTCACACATTGTATGAATATAT [CACACA_site4751] | 9.855 ± 0.035
TTAGTAGTATTATGTAGTACATAATTATCATATCAT [XGTACX_site817] | 11.6 ± 1.1
TATATAAAAAGTAATTGTACATATATATATATATAT [XGTACX_site7953] | 10.9 ± 0.68
ATATATATTTATATATGTACATATTTTTGTGTATTT [XGTACX_site1183] | 11.3 ± 0.79
ATATATATATATATATGTACTAAATATTCATCCTTA [XGTACX_site6039] | 11 ± 0.65
AATTTTTTTTTATTGTGTACTTATTTTTTTATATTT [XGTACX_site917] | 11.7 ± 0.88
AATGTGCCCACGCGTACACACAAAAAAAGAAAAAAA [CACACA_site2003] | 11.7 ± 1.1

Sequence | gcPBM binding intensity (ln)
ATGTTTGATGCTACACGTACACACCTTGCAAATATT [XGTACX_site1644] | 11.6 ± 1
AGAGTATATATATATGCATGCATATCTCATATTTAT [TGCATGCA_site509] | 9.71 ± 0.13
TTACATTATATACATACACACCCACCCACAAAAAAA [CACACA_site8187] | 10.7 ± 0.47
ATAATTATATATATATGTACATATTATATATATATA [XGTACX_site4526] | 11.2 ± 0.77
TGCACAAAATTATGCACACACCTAAAATTAATTTTT [CACACA_site5596] | 10.2 ± 0.21
TTAATATATTATATTTGTACATATATATATATACAA [XGTACX_site4798] | 10.9 ± 0.62
ATATAAAACAACGGGTGTACAAAAAAATAAATAATA [XGTACX_site4094] | 11.3 ± 0.76
AAAAAAAAAATGTGCACACGCGTACACCCAAAAAAA [CACACA_site5149] | 11.7 ± 0.99
GGCAAATTTATTATACCCACATACATACATACATAC [XGTACX_negctrl_site186] | 10.8 ± 0.62
ATTAAAGTTATAAATTCACACATGTAAATGTATTTA [CACACA_site5279] | 9.85 ± 0.11
TAAGTATAAAAAAATAGTACAATTATGAAATATCGT [XGTACX_site2529] | 11.2 ± 0.71
AAAAAAAAAAAAAAAAAAAAAAAAAAAAATAAAAAA [CACACA_negctrl_site59] | 11 ± 0.47
AAGAAAATTAAATTAACACACATAAATATATATATA [CACACA_site1664] | 9.85 ± 0.28
TATTTATAAATTTACACACACACATGTGAACATAAA [CACACA_site1909] | 10.2 ± 0.14
AATGTACACGCACCCACACACAAACAAATATAAATA [CACACA_site7319] | 11.4 ± 1
TCTTTTTAATTTATATGTACTTATATTAATTATAAG [XGTACX_site7524] | 11.4 ± 0.97
AAAAATGAAAGGTGTACACATACAAACATAGAAAGA [CACACA_site5020] | 11.7 ± 0.94
TATAATGAACATATGTGTACATATATTTTTTAAATT [XGTACX_site8736] | 11.4 ± 0.72
TTATTTTTTAGTAGTACACACTTTTTGTACCTTTTA [CACACA_site4503] | 11.8 ± 1.1
CTTATACATAAATTTTGTACACACAAAAAAAAAAAA [XGTACX_site2665] | 11.2 ± 1.1
